Results taken from PubChem BioAssay (NCATS).
Inconclusive results are not listed. Calls of active or inactive are those of the source. Calls come from the whole dose curve; as a rule, active = well fitted activation curve with a large enough effect in the repeat runs; inconclusive = weak or mixed curves; inactive = flat fitted curve, though single readings scatter.
Potency is the fitted concentration of half-maximal effect.

Experiment: qHTS assay for small molecule agonists of the antioxidant response element (ARE) signaling pathway measured by Nrf2-dependant transcriptional activity (AID 720636); for activation: % of control where 0% means no effect
Conditions: ARE-luc HepG2, Nrf2 luciferase reporter, 16 h; series mostly up to 92.4 µM; activation: at the top concentration
Text: National Center for Advancing Translational Sciences [NCATS] NIH Chemical Genomics Center [NCGC] U.S. Environmental Protection Agency [EPA] National Institutes of Environmental Health Sciences [NIEHS] National Toxicology Program [NTP] Assay Overview: The antioxidant response element (ARE) signaling pathway plays an important role in the cellular anti-oxidant defense. Exposure to stressors which are exogenous like ionizing radiations, chemicals, U-V light, and endogenous like cell signaling, metabolic processes or inflammation, reactive oxygen species (ROS), can induce oxidative stress in the cells. Oxidative stress has been implicated in the pathogenesis of a variety of diseases ranging from cancer to neurodegeneration. ARE-luc HepG2 cell line (Simmons et al., Current Chemical Genomics, 5:1-12, 2011) has been used for identifying the chemicals that induce oxidative stress. The cell line has an Nrf2-responsive luciferase reporter gene that has been engineered to measure Nrf2-dependant transcriptional activity.
Assay Protocol Summary: For measuring ARE induction; 2,000 ARE-luc HepG2 cells in 5 uL of assay medium containing 1% dialyzed FBS per well were dispensed into white wall/solid bottom 1536-well plates using a Flying Reagent Dispenser (FRD) (Aurora Discovery). The assay plates were incubated for 6 hr at 37 C to allow cell attachment to the well bottom, followed by the transfer of 23 nL compound or DMSO vehicle by a pin tool (Kalypsys). The plates were incubated for 16 hr at 37 C and 5% CO2, followed by the addition of 5 uL of ONE-GloTM luciferase reagent (Promega) into each well using FRD. After 30 min room temperature incubation, plates were read on a ViewLux plate reader (PerkinElmer).
With Cc1cccc(O)c1C the “activation” value was -0.867% (inactive). In the case of ClC1=C(Cl)C(Cl)(Cl)C(Cl)=C1Cl, the Potency is reported as “inactive”. For Cc1cc(Nc2ccc(O)cc2)ccc1N, the “activation” value was 0.299% (inactive). In the case of CN1[C@H]2CC(OC(=O)[C@H](CO)c3ccccc3)C[C@H]1[C@H]1O[C@H]12 (some centres not stated), the Potency is reported as “inactive”. In the case of CCC(C)Nc1ccc(NC(C)CC)cc1 (configuration not stated), the “activation” value is reported as -5.62% (inactive). With CC1CCC(C(C)C)C(O)C1 (configuration not stated) the “activation” value was 0.339% (inactive). For CO[C@H]1/C=C/O[C@@]2(C)Oc3c(C)c(O)c4c(O)c(c5c(c4c3C2=O)NC2(CCN(CC(C)C)CC2)N=5)=NC(=O)/C(C)=C\C=C\[C@H](C)[C@H](O)[C@@H](C)[C@@H](O)[C@@H](C)[C@H](OC(C)=O)[C@@H]1C, the “activation” value was -1.19% (inactive). With O=C1OC2(c3cc(Br)c(O)c(Br)c3Oc3c2cc(Br)c(O)c3Br)c2c(Cl)c(Cl)c(Cl)c(Cl)c21 the “activation” value was -0.974% (inactive). In the case of CCCCCC/C(C=O)=C\c1ccccc1, the “activation” value is reported as -0.597% (inactive). For CNc1ccc(O)cc1, the Potency was 37.6 µM (active). In the case of O=C=Nc1ccc(Cc2ccc(N=C=O)cc2)cc1, the Potency is reported as “inactive”. For O=C(OCC(COC(=O)c1ccccc1)(COC(=O)c1ccccc1)COC(=O)c1ccccc1)c1ccccc1, the “activation” value was -0.279% (inactive). In the case of CCCCCCCC[N+](CCCCCCCC)(CCCCCCCC)CCCCCCCC, the “activation” value is reported as -5.32% (inactive). For Cc1cc(C(C)(C)CC(C)(C)C)ccc1OCCOCC[N+](C)(C)Cc1ccccc1, the “activation” value was -4.08% (inactive). With C=C(C)c1ccccc1 the “activation” value was -2.39% (inactive). With CN(C)c1ccc(C2(c3ccc(N(C)C)cc3)OC(=O)c3cc(N(C)C)ccc32)cc1 the “activation” value was -0.42% (inactive). In the case of CC1(C)CCC(C)(C)c2cc(C(=O)Nc3ccc(C(=O)O)cc3)ccc21, the “activation” value is reported as -0.261% (inactive). With O=Cc1ccc(Cl)c(Cl)c1 the “activation” value was -0.682% (inactive). With C=CC(=O)OCCOCCOC(=O)C=C the Potency was 66.8 µM (active). With Cc1ccc(S(=O)(=O)Oc2ccc(N=Nc3ccc(-c4ccc(N=Nc5c(O)ccc6cc(S(=O)(=O)O)cc(S(=O)(=O)O)c56)c(C)c4)cc3C)cc2)cc1 the “activation” value was -1.26% (inactive). In the case of O=C(/C=C/c1ccc(O)c(O)c1)OC1C[C@](O)(C(=O)O)C[C@@H](O)[C@H]1O (some centres not stated), the Potency is reported as “inactive”. With Cc1cc(O)c(C(C)(C)C)cc1Sc1cc(C(C)(C)C)c(O)cc1C the Potency was “inactive”.
